Measured values taken from PubChem BioAssay AID1220 (Sanford-Burnham Center for Chemical Genomics, 2008).
Hit rate of the full screen: of about 190,000 compounds, about 1,300 (0.68%) were called active. This is one part of a sample in which actives are shown more often than they occur. Unmarked numbers belong to inactive results. No stated cut-off is given here; in the data, active means inhibition above about 50%; inactive means the rest.

target: Mannose-6-phosphate isomerase (Homo sapiens) (UniProt P34949); assay: human PMI inhibitors, high substrate, primary screen, biochemical, fluorescence intensity, high mannose 6-phosphate (AID 1220); conditions: recombinant PMI enzyme, coupled fluorescence intensity; at 20 µM; stronger effect = higher value
Sequence (P34949 whole entry, looked up): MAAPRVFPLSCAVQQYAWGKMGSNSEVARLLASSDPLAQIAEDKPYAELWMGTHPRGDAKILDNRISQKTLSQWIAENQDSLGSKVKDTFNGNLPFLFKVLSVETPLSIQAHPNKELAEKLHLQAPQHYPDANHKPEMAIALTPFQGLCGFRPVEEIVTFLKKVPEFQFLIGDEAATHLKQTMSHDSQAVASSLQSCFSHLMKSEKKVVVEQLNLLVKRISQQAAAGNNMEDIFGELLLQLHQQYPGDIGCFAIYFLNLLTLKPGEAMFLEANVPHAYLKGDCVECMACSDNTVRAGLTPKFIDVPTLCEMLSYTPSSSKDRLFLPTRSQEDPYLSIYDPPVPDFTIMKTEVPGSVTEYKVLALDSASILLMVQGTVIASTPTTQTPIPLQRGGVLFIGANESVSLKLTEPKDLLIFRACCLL

For CC(C)(C)NCCCCOc1ccc(F)cc1, which inhibition is on record?
The inhibition was 4.1%.

Which inhibition does the source give for CC(Nc1ccccc1)C(=O)Nc1ccc(F)cc1 (centres undefined) here?
Its inhibition is -11.4%.

For CCN1C(=O)/C(=C2/C=CC=CN2C)SC1=S, which inhibition is on record?
The inhibition was 9.3%.

For O=C(CN1N=C(c2ccc(Cl)cc2)CCC1=O)NCc1cccs1, which inhibition is on record?
The inhibition was 59.2% (active).

With CCOc1ccc(NC(=O)C2CCN(C(=O)NC3CCCCC3)CC2)cc1 as the molecule, how does the inhibition read?
Its inhibition is -11.9%.

For Cc1cccc2cc(C3CC(c4cccs4)=NN3C(=O)CCC(=O)O)c(Cl)nc12 (centres undefined), which inhibition is on record?
The inhibition was 8.9%.

With C=CCc1cccc(/C=N/NC(=O)CNc2cccc3ccccc23)c1O as the molecule, how does the inhibition read?
Its inhibition is 55.2% (active).

With O=C(O)c1ccc(NC2=C/C(=N/S(=O)(=O)c3ccccc3)c3ccccc3C2=O)cc1 as the molecule, how does the inhibition read?
Its inhibition is -34.1%.

For CC1(C)C(=O)NCCN1C(=O)CCCC(=O)O, which inhibition is on record?
Its inhibition is 2.6%.

With NS(=O)(=O)c1ccc(NC(=S)NCc2ccc3c(c2)OCO3)cc1 as the molecule, how does the inhibition read?
The inhibition was 17.1%.

Which inhibition does the source give for COc1ccccc1CNC(=O)c1c(N)n(CCCN2CCOCC2)c2nc3ccccc3nc12 here?
The inhibition was 52.5% (active).

Cc1cccc(C(=O)NCCN(C)C)c1 was tested. Which inhibition did it give?
The inhibition was 3%.

With C/C(=N\NC(=O)Cn1c(-c2ccccn2)nc2ccccc21)c1cccc(O)c1 as the molecule, how does the inhibition read?
Its inhibition is -16.2%.

CCS(=O)(=O)NCCc1cc2cc(C)c(C)cc2[nH]c1=O was tested. Which inhibition did it give?
The inhibition was 0.4%.

How did the inhibition turn out when CCOc1cc(-c2noc(CCCC(N)=O)n2)cc(Br)c1OC was run?
Its inhibition is 15.3%.

Which inhibition does the source give for CCCn1c(=O)c2c(nc(Br)n2CCC)n(C)c1=O here?
Its inhibition is -0.3%.

Which inhibition does the source give for COCCn1c(C)cc(C(=O)COc2nc3ccccc3nc2C)c1C here?
The inhibition was 8.5%.

N#CC1=C(N)C2=C(N3CCCCC3)CCCC2C1(C#N)C#N (centres undefined) was tested. Which inhibition did it give?
The inhibition was 11.7%.

For Cc1nc(-c2ccccc2)nc2[nH]c(C(C)C)cc(=O)c12, which inhibition is on record?
The inhibition was 16.9%.

How did the inhibition turn out when Cc1cc(N2CCCC2)nc2ccc(NC(=S)NCCCOC(C)C)cc12 was run?
Its inhibition is -3.8%.

With O=C1CNC(=O)/C1=C\c1ccc(O)cc1 as the molecule, how does the inhibition read?
The inhibition was -3.7%.

With Cc1ccc(Cl)cc1-c1ccc(C=Nc2ccc(N3CCOCC3)cc2)o1 as the molecule, how does the inhibition read?
Its inhibition is 52.4% (active).

Which inhibition does the source give for COc1cc(NC(=S)Nc2ncccc2C)cc(OC)c1OC here?
Its inhibition is 31%.

How did the inhibition turn out when CC(C)N(C(=O)CSc1nnc(CNc2ccc(F)cc2)o1)C(C)C was run?
The inhibition was 17%.

Which inhibition does the source give for Cc1[nH]c2ccccc2c1CCNC(=O)c1ccc2c(c1[N+](=O)[O-])C(=O)c1ccccc1C2=O here?
Its inhibition is 53.9% (active).

How did the inhibition turn out when C/C(=C\C(=S)Nc1ccccc1)Nc1ccccc1 was run?
Its inhibition is -1.1%.

COc1ccc(CCN(C)CCCN2CC(c3ccccc3)CC2=O)cc1OC (centres undefined) was tested. Which inhibition did it give?
The inhibition was -9.7%.

With CCOc1ccc(OCC)c(S(=O)(=O)NNC(=O)c2c(C)nc3ccccn23)c1 as the molecule, how does the inhibition read?
Its inhibition is -3.5%.

With Cc1cc(C)nc(N/N=C/c2ccc(N3CCOCC3)cc2)n1 as the molecule, how does the inhibition read?
The inhibition was 4.7%.

Which inhibition does the source give for COc1cc(OC)cc(-c2nnc(SCc3c(F)cccc3Cl)o2)c1 here?
The inhibition was 8.3%.

With COc1ccc(S(=O)(=O)N2CCSC2c2ccc(OC)c(OC)c2)cc1 (centres undefined) as the molecule, how does the inhibition read?
The inhibition was -17.1%.

For O=C1/C(=C\c2ccco2)SC(=S)N1c1ccc(O)cc1, which inhibition is on record?
Its inhibition is 39.1%.

COc1ccc(CCNC(=O)c2ccc(SC)cc2OC)cc1 was tested. Which inhibition did it give?
Its inhibition is -1.4%.

With Cc1cc([N+](=O)[O-])ccc1NCc1ccccc1[N+](=O)[O-] as the molecule, how does the inhibition read?
The inhibition was 21.5%.

With Cn1cccc1C(=O)C(=O)Nc1ccccc1 as the molecule, how does the inhibition read?
The inhibition was -5.5%.

Which inhibition does the source give for O=C(CS(=O)(=O)c1ccccc1)Nc1nc(-c2ccc(F)cc2)cs1 here?
Its inhibition is 8.2%.

Which inhibition does the source give for CSc1nsc(/C=C/Nc2ccc(F)cc2F)c1C#N here?
Its inhibition is 21.4%.

For CN(CCO)c1cc(N2CCCCC2)c2nonc2c1[N+](=O)[O-], which inhibition is on record?
The inhibition was 42.4%.

For O=C(C1=C[C@H](c2csc3ccccc23)C[C@H](OCCCCO)O1)N1CCN(Cc2ccccc2)CC1, which inhibition is on record?
Its inhibition is 22.9%.

For CCCc1cc(C(=O)Cc2ccc(C(=O)OCC)o2)c(O)cc1O, which inhibition is on record?
The inhibition was -51.6%.

Fc1ccccc1NC(=S)NCCc1ccccc1 was tested. Which inhibition did it give?
The inhibition was -7.1%.

For CN(CC(=O)N1CCCCC1)S(=O)(=O)c1cccc2cccnc12, which inhibition is on record?
The inhibition was 13.4%.

CCn1c(COc2ccc3c(c2)OCO3)nnc1SCC(=O)O was tested. Which inhibition did it give?
Its inhibition is -46.4%.

For O=C(COc1ccccc1)NCCSCc1ccco1, which inhibition is on record?
Its inhibition is 5.1%.

For CC[n+]1c(/C=C/N(C)c2ccccc2)oc2ccc(Cl)cc21, which inhibition is on record?
The inhibition was 51.8% (active).

With O=C(O)C1CCCCC1C(=O)Nc1cccc2ccccc12 (centres undefined) as the molecule, how does the inhibition read?
The inhibition was 54.6% (active).

Which inhibition does the source give for O=C(C/C=N/OCc1ccccc1F)c1cnc(-c2ccc(Cl)cc2)s1 here?
Its inhibition is 1.3%.

With CCOC(=O)/C(=C/c1ccc(OC(=O)c2ccncc2)cc1)C(C)=O as the molecule, how does the inhibition read?
The inhibition was 61.4% (active).

Which inhibition does the source give for O=C1N/C(=C\c2ccccc2)C(O)=C1C=NCc1ccccc1 here?
The inhibition was -1.9%.
